This is an account of results in PubChem BioAssay (NCI).

Holding throughout (experiment): NCI-60 one-dose screen, 48 h (100 = growth as untreated, 0 = no growth, -100 = all killed)
Conditions in all cases: 10 µM unless noted

Assay [1] concerns SR leukemia.
In assay [2] the test system is RPMI-8226 leukemia.
Assay [3] relates to OVCAR-8 ovarian.
For assay [4], the system named is OVCAR-5 ovarian.
The test system of assay [5] is OVCAR-4 ovarian.
Assay [6] concerns SK-OV-3 ovarian.
The subject of assay [7] is IGROV1 ovarian.
Assay [8] deals with OVCAR-3 ovarian.
For assay [9], the system named is HS 578T breast.
Assay [10] relates to NCI/ADR-RES ovarian.
The subject of assay [11] is T-47D breast.
Assay [12] has as its system BT-549 breast.
For assay [13], the system named is MDA-MB-435 melanoma.
The subject of assay [14] is SW-620 colon.
For assay [15], the system named is MCF7 breast.
In assay [16] the test system is HCT-116 colon.
Assay [17] deals with HCC-2998 colon.
In assay [18] the test system is KM12 colon.

The structures appear in SMILES notation. The panel holds about 83,000 compounds, 20% with a hit somewhere; the sample as a whole holds those more often.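 Negative percent growth values reflect cell death: -40 means 40% of the cells present at the start died, and -100 means all died.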 A number with no mark means an inactive call. Calls of active or inactive are those of the source. How the source made its calls: active means growth percent below 10; inactive means the rest.

Consider `CCn1cnc(C[C@H](NC(=O)[C@@H](NC(=O)Nc2cc(C(F)(F)F)cc(C(F)(F)F)c2)C(C)C)C(=O)OC)c1`, for which the growth in [1] is -35.5% [100 µM] (active); in assay [2], -52.4% [100 µM] (active); in assay [3], -81.6% [100 µM] (active); in assay [4], -94.9% [100 µM] (active); in [5] it was -96.2% [100 µM] (active); in [6] it was -100% [100 µM] (active). In addition, the growth in assay [7] was -71.5% [100 µM] (active); in assay [8] it was -89.5% [100 µM] (active); in [9], 7.39% [100 µM] (active); in [10], 0.865% [100 µM] (active); in assay [11] it was -77.8% [100 µM] (active); in [12], -97.6% [100 µM] (active). Besides, the growth is -87.1% [100 µM] (active) in assay [13]; -44.1% [100 µM] (active) in assay [14]; -55.7% [100 µM] (active) in [15]; -88.1% [100 µM] (active) in assay [16]; -86.3% [100 µM] (active) in assay [17]; -81.9% [100 µM] (active) in [18].

Consider `COc1ccc(-c2nc(SCC(C)C)nc(Nc3ccc(C)cc3)c2C#N)cc1`, for which the growth in assay [1] is 44.3%; in [2], 73.2%; in assay [3] it was 72.3%; in assay [4], 86.4%; in assay [5], -50.4% (active); in [6], 73.7%. Moreover, the growth in assay [7] was 59.5%; in [8], 33.8%; in assay [9] it was 42.6%; in assay [10], 72.7%; in assay [11] it was 32.4%; in assay [12], 85.8%. The growth is 86.7% in assay [13]; 54.4% in assay [14]; 70.3% in [15]; 33.5% in assay [16]; 92.5% in [17]; 80.8% in assay [18].

As for `CCC(CCCN1C(=O)c2ccccc2C1=O)Nc1cc(OC)cc2c(C)ccnc12` (stereo not given), the growth was 54.9% in assay [1]; 96% in assay [2]; 98.7% in assay [3]; 99.9% in assay [4]; 73.8% in [5]; 100% in assay [6]. Further, the growth in assay [7] was 137%; in [8] it was 99.1%; in assay [9], 86.7%; in [10], 121%; in [11], 85.9%; in [12], 78.7%. Also, the growth was 99.2% in assay [13]; 85.6% in assay [14]; 91.5% in assay [15]; 98% in assay [16]; 69% in [17]; 102% in assay [18].

For `CNCCCNCCCCNCCCN1C(=O)c2ccc3c4c(ccc(c24)C1=O)C(=O)N(CCCNCc1ccccc1OC)C3=O`, the growth is 12% in [1]; 15% in [2]; 41.9% in assay [3]; 55.9% in assay [4]; -10.8% (active) in assay [5]; 54.4% in [6]. In addition, the growth is 12.7% in assay [7]; 6.09% (active) in assay [8]; 12.5% in assay [9]; 43.4% in assay [10]; 8.96% (active) in [11]; 57.8% in assay [12]. In addition, the growth is 1.07% (active) in assay [13]; 19.8% in assay [14]; 7.86% (active) in assay [15]; 11.1% in assay [16]; 31.5% in assay [17]; 12% in assay [18].

Turning to `CCCCCCCCCCCCc1ccc([N+](CC)(CC)CC)cc1`, the growth in assay [1] was 32.4%; in assay [2], 6.37% (active); in assay [3] it was 31.7%; in [4] it was 92.3%; in assay [5] it was 21.6%; in [6], 73.2%. For the same compound, the growth in assay [7] is 48.1%; in assay [8] it was 23.2%; in [9], 65.4%; in [10] it was 103%; in assay [11], 18.6%; in assay [12], 30.2%. Moreover, the growth was 13.9% in assay [13]; 27.9% in assay [15]; 41.8% in assay [16]; 36.7% in assay [17]; 25.6% in [18].

With `O=Nc1c(-c2c(O)[nH]c3cc(Br)ccc23)[nH]c2ccccc12`, the growth in assay [1] was -40.5% (active); in [2], -5.99% (active); in [3], -17.4% (active); in assay [4], -72.9% (active); in assay [5], 7.53% (active); in assay [6], -77.8% (active). The growth in [7] is -44.5% (active); in [8] it was -64.9% (active); in assay [9], -49.7% (active); in assay [10], -76.7% (active); in assay [11], -31.1% (active); in assay [12] it was 40%. The growth in assay [13] was 31.4%; in assay [14], -92.5% (active); in assay [15], -40% (active); in assay [16] it was -67.3% (active); in assay [18] it was -89.9% (active).

Turning to `CCNc1nnc(COc2ccc(CNC(=O)CCCC/C=C/C(C)C)cc2OC)o1`, the growth is 89% in [1]; 95.5% in assay [2]; 106% in assay [3]; 103% in assay [4]; 103% in assay [5]; 91.5% in [6]. Further, the growth in assay [7] is 103%; in assay [8] it was 106%; in [9] it was 98.6%; in [10], 102%; in assay [11] it was 81%; in assay [12], 102%. Moreover, the growth was 104% in [13]; 110% in assay [14]; 95.2% in assay [15]; 87.2% in assay [16]; 103% in assay [17]; 98.2% in assay [18].

For `N=C(c1ccccc1)N(Cc1ccccc1)Cc1ccccc1`, the growth is 64.8% in [1]; 94.4% in assay [2]; 97.9% in assay [3]; 86.3% in assay [4]; 84.9% in assay [5]; 98.1% in [6]. Moreover, the growth in assay [7] was 67%; in [8], 110%; in assay [9], 113%; in assay [10] it was 99.8%; in assay [11], 94.8%; in assay [12], 93.2%. For the same compound, the growth is 77.6% in [13]; 89.4% in assay [14]; 87.5% in [15]; 57.3% in assay [16]; 106% in assay [17]; 101% in [18].

`CCOC(=O)c1c(C)oc2ncnc(Nc3ccc(C(=O)NCCc4ccccc4)cc3)c12`: the growth is 89.2% in [1]; 84.6% in assay [2]; 76.7% in assay [3]; 110% in [4]; 45.5% in assay [5]; 85.6% in [6]. Further, the growth in [7] is 102%; in [8], 97.3%; in assay [9], 51.2%; in assay [10], 76.9%; in assay [11] it was 65.1%; in assay [12], 67.3%. Also, the growth in [13] is 87.5%; in assay [14] it was 105%; in assay [15], 78.6%; in assay [16] it was 64.8%; in assay [17] it was 91.5%; in assay [18], 89%.
